Screening data as filed in PubChem.
ALOX12 inh: Primary qHTS assay for inhibitors of human arachidonate 12S-lipoxygenase (ALOX12): Round 2. Polyunsaturated fatty acid lipoxygenase ALOX12 (Homo sapiens), P18054. purified 12hLO, xylenol orange hydroperoxide absorbance. Potency, µM (doses to about 108 µM), inactives show top-dose activity change, negative = inhibition, hits mostly inhibitors. 580,000 compounds, 1.1% hits; also: potency is read from the fitted curve at half-maximal effect; % is scaled to controls: 0 for no effect and ±100 for the full control effect
Target sequence (P18054 whole entry, looked up): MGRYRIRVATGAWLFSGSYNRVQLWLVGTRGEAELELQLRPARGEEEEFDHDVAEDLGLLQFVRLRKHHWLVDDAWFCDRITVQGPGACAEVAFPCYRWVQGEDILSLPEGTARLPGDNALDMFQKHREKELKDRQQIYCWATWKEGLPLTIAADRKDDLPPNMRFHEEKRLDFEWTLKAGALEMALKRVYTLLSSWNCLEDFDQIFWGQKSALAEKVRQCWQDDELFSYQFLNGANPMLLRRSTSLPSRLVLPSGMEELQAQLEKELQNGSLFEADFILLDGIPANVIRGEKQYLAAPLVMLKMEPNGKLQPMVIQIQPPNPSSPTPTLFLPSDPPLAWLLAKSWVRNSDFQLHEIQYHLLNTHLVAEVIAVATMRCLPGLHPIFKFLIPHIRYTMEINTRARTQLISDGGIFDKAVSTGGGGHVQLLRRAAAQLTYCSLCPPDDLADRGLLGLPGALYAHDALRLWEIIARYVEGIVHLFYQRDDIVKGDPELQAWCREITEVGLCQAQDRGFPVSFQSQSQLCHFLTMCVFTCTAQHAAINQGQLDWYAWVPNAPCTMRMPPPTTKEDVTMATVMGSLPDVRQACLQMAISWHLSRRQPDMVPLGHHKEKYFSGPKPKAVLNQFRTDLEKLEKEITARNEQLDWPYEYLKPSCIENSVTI
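Hydroperoxide product was detected by ferrous iron/xylenol orange as the 573 to 405 nm absorbance ratio. Arachidonic acid at 40 uM (final) was turned over for 30 min at room temperature by 150 nM human 12hLO, pH 7.0 Hepes buffer, after 15 min compound preincubation.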
Nrf2 activator: qHTS of Nrf2 Activators; AREc32 ARE-luciferase reporter (MCF7-derived line), luminescence, 24 h; 410,000 compounds, 0.31% hits; Potency, µM (titrated, usually from 46.1 µM), inactives show top-dose activation, hits mostly activators; also: potency is read from the fitted curve at half-maximal effect; % of control where 0% means no effect; nearly all actives have a fitted effect of over 65% in size
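Quantitative high-throughput format: AREc32 reporter cells, 1000 per well, received compound by pin transfer and were incubated 24 hr at 37 deg C, 5% CO2, before Steady-Glo luminescence detection.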
A549 viability: Nrf2 qHTS screen for inhibitors: counterscreen for cytotoxicity; A549 ARE-Fluc cells, CellTiter-Fluor viability, 18-24 h; Potency, µM (doses to about 46 µM), for inactives: at the highest dose activity change, negative = cytotoxicity, hits mostly inhibitors; 390,000 compounds, 0.16% hits; AID 504648, 2011; also: potency is read from the fitted curve at half-maximal effect; % is scaled to controls: 0 for no effect and ±100 for the full control effect
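Cytotoxicity counterscreen: CellTiter-Fluor fluorescence was measured in A549 ARE_Fluc cells after 18-24 h of compound exposure in a concentration series. The subsequent BugLite luminescent read reports ARE-luciferase activity.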
mIDH1 inhibitor: qHTS for Inhibitors of mutant isocitrate dehydrogenase 1 (IDH1): qHTS | IDH1-R132H enzyme, NADPH consumption, diaphorase/resazurin fluorescence | Potency, µM (doses to about 76.6 µM), without a hit: top-dose activity change, negative = inhibition, most hits filed as inhibitors | 390,000 compounds, 0.093% hits | AID 602179, 2012; also: potency is read from the fitted curve at half-maximal effect; % is scaled to controls: 0 for no effect and ±100 for the full control effect; nearly all actives have a fitted effect of over 65% in size
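IDH1-R132H (0.5 ug/mL dispensed) in pH 7.5 Tris buffer was preincubated 30 min with compound, then given a substrate mix of 0.016 mM NADPH and 2 mM alpha-KG for 80 min at room temperature; remaining NADPH was read by diaphorase/resazurin fluorescence.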
LDHA block: qHTS assay for inhibitors of human lactate dehydrogenase. activity change, % (values are at about 110 or 230 µM). 480,000 compounds, 0.15% hits. L-lactate dehydrogenase A chain (Homo sapiens), P00338. AID 1347041, 2019. purified LDHA, NADH/diaphorase-resazurin fluorescence; hits give low values; in the data active = activity change below about -30%; inconclusive = mostly about -25% to -30%;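 also: plate controls were DMSO wells for no effect and wells without enzyme for full effect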
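Remaining NADH was detected by diaphorase (0.133 mg/mL) converting 37 µM resazurin to fluorescent resorufin, read at 0 and 20 minutes. The preceding 5-minute room-temperature reaction used 2 nM LDHA, 0.2 mM sodium pyruvate and 0.06 mM NADH at pH 7.4.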
Nrf2 inh: Nrf2 qHTS screen for inhibitors | A549 ARE-Fluc reporter, luciferase luminescence, 18-24 h | Potency, µM (series often up to 46 µM), for the others: at the highest dose activity change, negative = inhibition, usual class: inhibitors | 360,000 compounds, 2.1% hits | AID 504444, 2011; also: potency is read from the fitted curve at half-maximal effect; % is scaled to controls: 0 for no effect and ±100 for the full control effect; nearly all actives have a fitted effect of over 60% in size
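Quantitative HTS in A549 cells stably bearing an antioxidant response element-firefly luciferase construct. Inhibition of Nrf2-driven transcription was scored by luminescence after 18-24 h of compound exposure at 37 °C.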
* hit, by the source's call; ? = inconclusive; · = not tested or not shown; ! = not confirmed by another sample; [ ] = dose if it differs, or a comment. An excerpt weighted towards active compounds, which were near 2.7% of everything screened. Unless noted, calls follow the shape of the dose curve; as a rule, active = well fitted curve in the direction sought with a large enough effect; inconclusive = small, poorly fitted or top-dose-only effect, or another doubt; inactive = no such curve, though single readings can be large; an effect the other way counts as inactive or inconclusive.

SMILES	ALOX12 inh	Nrf2 activator	A549 viability	mIDH1 inhibitor	LDHA block	Nrf2 inh
COc1ccccc1-c1cncnc1-n1ccnc1	25.1µM*	·	·	·	·	·
Cc1ccc(-n2nc3c(=O)n(C(C)C(=O)NCc4ccc(Cl)cc4)nc(C)c3c2C)cc1 (stereo not given)	-27.3%	2.2%	-19.4%	-8.1%	-4.2	10.3µM*
COc1cc(C(=O)/C=C/c2cccnc2)c([N+](=O)[O-])cc1OC	-5.8%	-4.3%	?	12.6%	-5.5	18.4µM*
O=C(CSc1nc2ccccc2s1)c1cccc(C(F)(F)F)c1	-1.2%	·	·	·	8.2	·
O=C(CSc1nc2ccccc2c(=O)[nH]1)c1cccs1	6.31µM*	5.4%	3.3%	0.5%	-1.9	?
COc1cc(C)ccc1OCCOc1ccc(Br)cc1	-21.3%	·	·	·	9.2	·
CC(=O)c1c(C)[nH]c(C(=O)CN2CCN(S(=O)(=O)c3ccccc3F)CC2)c1C	125.1%	6.0%	-13.3%	3.3%	-2.5	25.9µM*
O=S(=O)(c1ccc(NC(=S)NCc2cccnc2)cc1)N1CCCCC1	?	0.2%	-21.8%	-19.9%	-11.7	23.1µM*
N#C/C(=C\C=C\c1ccco1)C(=O)NC1CCCCC1	?	·	·	·	55.8	·
COc1cccc(-c2nc(SCc3cc(=O)n4c(C)csc4n3)n[nH]2)c1	?	·	·	·	-7.1	·
CCOc1ccc(CN2CCN(S(=O)(=O)c3ccc(NC(C)=O)cc3)CC2)cc1	-2.8%	1.8%	-5.0%	-1.4%	-14.8	20.6µM*
O=C(CN1CCN(c2nc(-c3ccccc3)cs2)CC1)NNC(=O)c1ccc(Br)cc1	23.6%	0.2%	10.5%	-1.4%	-1.0	-18.2%
CNNCc1ccc(C(=O)NC(C)C)cc1	12.2µM*!	-1.1%	-0.5%	-8.1%	-10.4	3.6%
COCc1nnc(NC(=O)c2ccc(S(=O)(=O)N3CCCc4ccccc43)cc2)o1	-14.4%	0.3%	?	-9.2%	-1.4	-85.7%
Cc1nccc(-c2sc(-c3cccs3)nc2C)n1	?	12.6µM*	-11.5%	11.7%	-4.4	7.3%
COCCn1cnnc1SCc1ccc(F)cc1Cl	8.2%	·	·	·	-10.3	·
Cc1ccc(/C=C2\SC(N3CCN(C(c4ccccc4)c4ccccc4)CC3)=NC2=O)o1	3.55µM*	4.2%	-3.1%	8.2%	5.4	?
c1ccc(-c2csc(Nc3ccc4c(c3)OCO4)n2)cc1	3.55µM*!	8.3%	·	·	31.0	·
COc1cc(CNCc2ccc(OC)c(OC)c2OC)cc(OC)c1	1.1%	0.3%	-4.1%	4.6%	-23.5	9.2µM*
Fc1ccc(N/N=C2/CC(c3ccccc3)Oc3ccccc32)c(F)c1 (stereo not given)	?	12.6µM*	12.0%	0.0%	3.1	-0.9%
NC(=O)C(NC(=O)c1cccc(Oc2cccc(C(F)(F)F)c2)c1)C(N)=O	-47.8%	·	·	·	-2.6	·
Cc1c(Cl)cccc1NCC(=O)N1CCN(S(C)(=O)=O)CC1	?	·	·	·	0.8	·
COc1ccccc1C1CCN(Cc2ccc3ccccc3c2)CC1	14.1µM*	6.1%	-17.2%	5.9%	-2.4	-1.4%
O=C(Nc1nc(-c2ccccc2)cs1)c1ccc2c(=O)n3c(nc2c1)CCCCC3	-3.6%	0.6%	?	-7.8%	-3.4	5.8µM*
Cc1ccccc1-c1nc(-c2ccccn2)no1	-11.9%	2.8%	1.8%	4.0%	0.1	?
SMILES	ALOX12 inh	Nrf2 activator	A549 viability	mIDH1 inhibitor	LDHA block	Nrf2 inh
COc1ccc(N2CCN(C(=O)c3ccc4c(c3)NC(=O)C(CSCc3ccccc3F)N4)CC2)cc1 (stereo not given)	4.47µM*	-1.6%	·	0.0%	15.6	·
O=C(Cc1c(Cl)cccc1Cl)NCc1coc(-c2cccs2)n1	35.2%	·	·	·	0.6	·
CCCCCCn1c(-c2cccs2)n[nH]c1=S	28.2µM*	0.0%	1.2%	-1.6%	0.2	-18.4%
CC(C)N(C(=O)COC(=O)c1ccccc1C(=O)c1ccc(Cl)c([N+](=O)[O-])c1)C(C)C	-2.3%	2.24µM*	-27.8%	2.8%	2.6	?
Cc1nn(C(C)C(=O)NCc2ccccc2F)c(=O)c2nn(-c3ccccc3)c(C)c12 (stereo not given)	-17.1%	-0.5%	0.4%	-9.7%	-1.3	1.5%
O=C(Nc1nccs1)c1ccc(S(=O)(=O)NCC2CCCCC2)cc1	28.8%	0.1%	-16.6%	-2.0%	-0.4	13µM*
CCOc1ccc(-n2c(C)cc(/C=C3/C(=N)N4C(=NC3=O)SN=C4S(C)(=O)=O)c2C)cc1	35.5µM*	-0.5%	?	-18.8%	-5.1	4.61µM*
CCCc1c(C)nc(Nc2nc(C)c3cc(OC)ccc3n2)[nH]c1=O	-25.2%	·	·	·	-0.3	·
O=C(NC(=S)NCc1ccccc1)c1ccccc1	39.8µM*	1.8%	-3.1%	-2.7%	-2.5	15.3%
CCCC(/C=C/c1ccc(OC(C)=O)cc1)=C1/c2ccccc2C(=O)N1c1ccccc1	?	11.2µM*	-13.3%	10.4%	3.2	-5.7%
O=C(Nc1ccccc1Cl)c1ccc2c(=O)n3c(nc2c1)CCC3	0.0%	-1.2%	2.2%	8.2%	-0.9	?
FC(F)(F)c1cccc(N2CCN(C(=S)NCC3CCCO3)CC2)c1 (stereo not given)	2.0%	3.2%	?	3.6%	5.7	13µM*
COc1ccc(OC)c(CNC(=O)c2ncoc2-c2cccs2)c1	36.2%	·	·	·	8.5	·
CCCc1c(C)nc2ncnn2c1Nc1cc(C)cc(C)c1	?	·	·	·	-1.8	·
COc1ccc(/C=C2\CCC/C(=C\c3ccc(OC)c(OC)c3OC)C2=O)c(OC)c1OC	-0.7%	16.6%	?	8.6%	1.7	8.2µM*
Cc1ccc(NC(=O)Cc2cc(C(=O)O)c3ccccc3n2)c(C)c1	-11.1%	3.8%	?	7.9%	-9.1	5.8µM*
Cc1nnc(NC(=O)c2ccc(S(=O)(=O)N(C)c3ccccc3)cc2)s1	?	-0.5%	0.0%	1.1%	-6.5	?
O=C(CN=C1NS(=O)(=O)c2ccccc21)NCCc1ccccn1	17.5%	·	·	·	?	·
CCN(CC(=O)NC)C(=O)c1n[nH]c(=O)c2ccccc12	?	·	·	·	11.8	·
N=c1c2c(ccn1Cc1ccccc1)Oc1ccc3ccccc3c1C2c1ccccc1 (stereo not given)	·	·	11.6µM*	·	-14.9	5.17µM*
COc1cc(C(=O)/C=C/c2cccc(F)c2)ccc1S(C)(=O)=O	?	·	·	·	10.0	·
